Data taken from PubChem BioAssay (NCATS).
Inconclusive results are not listed. A number with no mark means an inactive call. Activity calls are given as the source filed them. Calls come from the whole dose curve; as a rule, active = well fitted inhibition curve with a large enough effect; inconclusive = small, poorly fitted or top-dose-only effect; inactive = flat fitted curve, though single readings scatter.

target: Luciferin 4-monooxygenase (Photinus pyralis) (UniProt P08659); experiment: Biochemical firefly luciferase enzyme assay for NPC (AID 624030); note: nearly all actives have a fitted effect of over 70% in size;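 for activity change, negative = inhibition: purified P. pyralis luciferase at 10 nM with luciferin and ATP substrate; 0% = DMSO and -100% = full luciferase inhibition by PTC124 control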; conditions: purified P. pyralis luciferase, luminescence, 5 min; series mostly up to 58.6 µM; activity change, negative = inhibition: at the top concentration
Sequence (P08659 whole entry, looked up): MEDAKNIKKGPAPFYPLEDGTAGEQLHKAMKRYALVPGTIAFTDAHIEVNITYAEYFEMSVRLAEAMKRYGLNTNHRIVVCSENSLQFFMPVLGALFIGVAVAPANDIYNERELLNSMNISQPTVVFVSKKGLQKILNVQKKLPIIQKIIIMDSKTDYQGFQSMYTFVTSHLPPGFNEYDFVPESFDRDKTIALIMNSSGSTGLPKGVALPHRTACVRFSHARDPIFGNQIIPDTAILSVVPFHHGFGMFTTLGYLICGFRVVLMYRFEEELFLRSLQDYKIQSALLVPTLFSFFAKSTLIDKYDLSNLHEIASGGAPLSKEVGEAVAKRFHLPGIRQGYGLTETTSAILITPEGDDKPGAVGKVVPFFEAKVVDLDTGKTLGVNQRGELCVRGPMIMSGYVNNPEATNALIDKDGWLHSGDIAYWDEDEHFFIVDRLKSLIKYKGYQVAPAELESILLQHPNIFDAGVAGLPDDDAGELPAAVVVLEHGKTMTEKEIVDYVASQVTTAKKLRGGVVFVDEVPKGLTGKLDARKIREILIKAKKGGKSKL
Outline: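 Purified P. pyralis luciferase at 10 nM in 50 mM Tris Acetate (final), luminescence read within 5 minutes of enzyme addition to compounds. Activity normalised to PTC124 versus DMSO; concentration-response curves classed by r2, magnitude and activity.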
Potency is the fitted concentration of half-maximal effect.

| Compound | activity change, negative = inhibition | Potency |
| --- | --- | --- |
| Cc1c(N)nc([C@@H](CC(N)=O)NC[C@H](N)C(N)=O)nc1C(=O)N[C@H](C(=O)N[C@H](C)[C@H](O)[C@H](C)C(=O)N[C@@H](C(=O)NCCc1nc(-c2nc(C(=O)NCCC[S+](C)C)cs2)cs1)[C@H](C)O)[C@H](O[C@@H]1O[C@@H](CO)[C@@H](O)[C@H](O)[C@@H]1O[C@H]1O[C@H](CO)[C@H](O)[C@H](OC(N)=O)[C@@H]1O)c1cnc[nH]1 | -2.86% | – |
| O=C1OC(c2cc(I)c(O)c(I)c2)(c2cc(I)c(O)c(I)c2)c2ccccc21 | – | 32.2 µM (active) |
| CN1CC[C@]23c4c5ccc(O)c4OC2C(O)CCC3[C@H]1C5 (stereo not given in full) | -0.535% [at 123 µM] | – |
| CN1CC[C@]23c4c5ccc(O)c4OC2C(O)C=CC3[C@H]1C5 (stereo not given in full) | -4.14% [at 123 µM] | – |
| C[C@]12CCC3C(CCC4=CC(=O)CC[C@@H]43)C1CCC2O (stereo not given in full) | 0.957% | – |
| C[C@H]1[C@@H]2Cc3ccc(O)cc3[C@]1(C)CCN2C | 3.11% [at 288 µM] | – |
| COc1ccc2c3c1OC1C(O)C=CC4[C@@H](C2)N(C)CC[C@]314 (stereo not given in full) | -3.07% [at 123 µM] | – |
| O=[N+]([O-])NC1=NCCN1Cc1ccc(Cl)nc1 | -3.5% | – |
| C=C/C=C/CC1=C(C)[C@@H](OC(=O)[C@@H]2[C@@H](/C=C(\C)C(=O)OC)C2(C)C)CC1=O (tested in a mixture with another compound) | -6.8% | – |
| CCc1cc(OC)c(CC(C)N)cc1OC (stereo not given) | -0.396% [at 123 µM] | – |
| CCC(=O)O[C@@](Cc1ccccc1)(c1ccccc1)[C@H](C)CN(C)C | 5.92% [at 123 µM] | – |
| CN[C@H]1C[C@@H](N)[C@H](O)[C@@H](O[C@@H]2O[C@H](CO)[C@H](O)[C@@H]3O[C@]4(O[C@@H]23)O[C@H]([C@@H](N)CO)[C@H](O)[C@@H](O)[C@H]4O)[C@@H]1O | 5.77% | – |
| CC(C)[C@@]1(NC(=O)[C@H]2C[C@H]3c4cccc5[nH]cc(c45)C[C@@H]3N(C)C2)O[C@]2(O)[C@H]3CCCN3C(=O)CN2C1=O (tested in a mixture with another compound) | -1.72% | – |
| Oc1ccc2c3c1OC1C(O)C=CC4[C@@H](C2)NCC[C@]314 (stereo not given in full) | 0.631% [at 123 µM] | – |
| ClC[C@H]1CO1 (tested in a mixture with another compound) | -0.162% | – |
| CCC(N)CCc1c[nH]c2ccccc12 (stereo not given) | 2.21% [at 123 µM] | – |
| C[C@]12CCC3[C@@H](CCC4=CC(=O)CC[C@@]43C)C1CCC2OC(=O)CCc1ccccc1 (stereo not given in full) | -2.57% [at 123 µM] | – |
| CC12CCC(=O)CC1CCC1C2CCC2(C)C1CCC2(C)O (stereo not given) | -1.77% | – |
| COC1=CC=C2[C@H]3Cc4ccc(OC)c5c4[C@@]2(CCN3C)C1O5 (stereo not given in full) | 0.851% [at 123 µM] | – |
| CC(C)CC1C(=O)N2CCCC2C2(O)OC(NC(=O)C3CC4c5cccc6[nH]cc(c56)CC4N(C)C3)(C(C)C)C(=O)N12 (stereo not given) | -1.5% | – |
